# Entries with a potency or affinity are not part of this list. A number with no mark means an inactive call. The source made the active and inactive calls.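 The calls were made as follows: active = ATP signal reduced by compound, with fitted active dose under ten times the top valid tested dose; inactive = the rest, compounds that increase ATP levels included.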
# Test: INS-1E beta-cell viability without cytokines, dose response, cytotoxicity control for beta-cell cytokine protection project, CellTiter-Glo luminescence, dry powder (AID 488864)
# Details: INS-1E rat beta cells, 48 h, no cytokines; series mostly up to 26 µM; activity change, negative = ATP decrease: at the top concentration
SMILES,"activity change, negative = ATP decrease",outcome
C[C@@H]1CN([C@@H](C)CO)C(=O)c2cccc(NC(=O)Nc3cccc4ccccc34)c2O[C@H]1CN(C)S(=O)(=O)c1ccc2c(c1)OCCCO2,7.84%,
COc1ccc(S(=O)(=O)N(C)C[C@H]2Oc3c(NC(=O)Nc4cccc5ccccc45)cccc3C(=O)N([C@H](C)CO)C[C@H]2C)cc1,5.53%,
COc1ccc(NC(=O)N(C)C[C@@H]2Oc3c(NC(=O)Nc4cccc5ccccc45)cccc3C(=O)N([C@@H](C)CO)C[C@H]2C)cc1,5.19%,
C[C@@H]1CN([C@@H](C)CO)C(=O)c2cccc(NC(=O)Nc3cccc4ccccc34)c2O[C@H]1CN(C)S(=O)(=O)c1cn(C)cn1,2.81%,
C[C@@H]1CN([C@@H](C)CO)C(=O)c2cccc(NC(=O)Nc3cccc4ccccc34)c2O[C@H]1CN(C)C(=O)NC1CCCCC1,-14.9%,
COc1ccc(S(=O)(=O)N(C)C[C@@H]2Oc3c(NC(=O)NC4CCCCC4)cccc3C(=O)N([C@@H](C)CO)C[C@H]2C)cc1,6.92%,
Cc1ccc(S(=O)(=O)N(C)C[C@@H]2Oc3c(NC(=O)Nc4ccccc4)cccc3C(=O)N([C@H](C)CO)C[C@H]2C)cc1,0.0817%,
C[C@@H]1CN([C@@H](C)CO)C(=O)c2cccc(NC(=O)Nc3ccc(F)cc3)c2O[C@H]1CN(C)S(=O)(=O)c1ccc(Cl)cc1,8.98%,
COc1ccc(S(=O)(=O)N(C)C[C@@H]2Oc3c(cccc3N(C)C)C(=O)N([C@@H](C)CO)C[C@H]2C)cc1,5.31% [at 23.5 µM],
COc1ccc(S(=O)(=O)N(C)C[C@@H]2Oc3c(NC(=O)Nc4cccc5ccccc45)cccc3C(=O)N(C(C)C)C[C@H]2C)cc1,0.128%,
COc1ccc(S(=O)(=O)N(C)C[C@@H]2Oc3c(NC(=O)Nc4cccc5ccccc45)cccc3C(=O)N([C@@H](C)CO)C[C@H]2C)cc1,11.3%,
COc1ccc(S(=O)(=O)N(C)C[C@@H]2Oc3c(NC(=O)Nc4cccc5ccccc45)cccc3C(=O)N([C@@H](C)CO)C[C@H]2C)cc1OC,1.83%,
COc1ccc(S(=O)(=O)N(C)C[C@@H]2Oc3c(NS(C)(=O)=O)cccc3C(=O)N([C@@H](C)CO)C[C@H]2C)cc1,4.08%,
COc1ccc(S(=O)(=O)N(C)C[C@@H]2Oc3c(NC(=O)c4cc(C)nn4C)cccc3C(=O)N([C@@H](C)CO)C[C@H]2C)cc1,4.75%,
C[C@@H]1CN([C@@H](C)CO)C(=O)c2cccc(NC(=O)Nc3cccc4ccccc34)c2O[C@H]1CN(C)S(C)(=O)=O,1.3%,
C[C@H]1CN([C@@H](C)CO)C(=O)c2cccc(NC(=O)NC3CCCCC3)c2O[C@@H]1CN(C)S(C)(=O)=O,-1.82%,
Cc1ccc(S(=O)(=O)N(C)C[C@@H]2Oc3c(NC(=O)Nc4ccc(F)cc4)cccc3C(=O)N([C@H](C)CO)C[C@H]2C)cc1,5.77%,
COc1ccc(S(=O)(=O)N(C)C[C@@H]2Oc3c(NS(=O)(=O)c4ccc(F)cc4)cccc3C(=O)N([C@@H](C)CO)C[C@H]2C)cc1,0.223%,
C[C@@H]1CN([C@H](C)CO)C(=O)c2cccc(NC(=O)Nc3ccc(F)cc3)c2O[C@H]1CN(C)S(=O)(=O)c1ccc(Cl)cc1,11.6%,
C[C@@H]1CN([C@@H](C)CO)C(=O)c2cccc(NC(=O)Nc3cccc4ccccc34)c2O[C@H]1CN(C)S(=O)(=O)c1cccc(F)c1,5%,
C[C@@H]1CN([C@@H](C)CO)C(=O)c2cccc(NC(=O)Nc3cccc4ccccc34)c2O[C@H]1CN(C)S(=O)(=O)c1ccc2c(c1)OCC2,7.13%,
Cc1ccc(S(=O)(=O)N(C)C[C@@H]2Oc3c(NC(=O)Nc4ccccc4)cccc3C(=O)N([C@@H](C)CO)C[C@H]2C)cc1,8.13%,
COc1ccc(S(=O)(=O)N(C)C[C@@H]2Oc3c(NC(=O)Nc4ccc(F)cc4)cccc3C(=O)N([C@@H](C)CO)C[C@H]2C)cc1,5.46% [at 23.5 µM],
C[C@@H]1CN([C@@H](C)CO)C(=O)c2cccc(NC(=O)Nc3cccc4ccccc34)c2O[C@H]1CN(C)S(=O)(=O)c1ccc2c(c1)OCCO2,,inactive
Cc1ccc(S(=O)(=O)N(C)C[C@H]2Oc3c(NC(=O)Nc4cccc5ccccc45)cccc3C(=O)N([C@@H](C)CO)C[C@@H]2C)cc1,3.34% [at 12 µM],
COc1ccc(S(=O)(=O)N(C)C[C@@H]2Oc3c(NC(=O)Nc4ccccc4)cccc3C(=O)N([C@H](C)CO)C[C@H]2C)cc1,1.41%,
C[C@@H]1CN([C@@H](C)CO)C(=O)c2cccc(NC(=O)Nc3ccccc3)c2O[C@H]1CN(C)S(=O)(=O)c1ccc(Cl)cc1,3.91%,
C[C@@H]1CN([C@H](C)CO)C(=O)c2cccc(NC(=O)Nc3cccc4ccccc34)c2O[C@H]1CN(C)S(=O)(=O)c1ccc(Cl)cc1,6.88%,
COc1ccc(S(=O)(=O)Nc2cccc3c2O[C@@H](CN(C)S(=O)(=O)c2ccc(OC)cc2)[C@H](C)CN([C@@H](C)CO)C3=O)cc1,0.616%,

# Source: PubChem BioAssay AID488864 (Broad Institute, 2010)
